Test [1] addresses Lysosomal acid glucosylceramidase (Homo sapiens) (UniProt P04062). Kind of test: Glucocerebrosidase-p2 (AID 348; in the data active = potency below about 10 µM; also: potency is read from the fitted curve at half-maximal effect). The note with it: purified GBA, blue fluorogenic substrate, 40 min. The method in brief:
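Normal human glucocerebrosidase (0.2 nM) with blue fluorogenic substrate (80 uM final) in citrate/phosphate pH 5.9 with 10mM sodium taurocholate, 0.01% tween-20; 40 min RT, NaOH/glycine stop; fluorescence Ex 365/Em 440; AC50 from a titration from 0.6 nM upwards.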

Test [2] can be described thus: AP1 Signaling Pathway (AID 357). Also: % is scaled to controls: 0 for no effect and ±100 for the full control effect. The note with it: ME-180 AP-1-bla reporter, EGF-induced, beta-lactamase ratio, 5 h; at 7.69 µM (top of the series) unless noted. The method in brief: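 A ratiometric CCF4 readout (405 nm excitation; 460 and 530 nm emission) quantified AP-1-driven beta-lactamase in ME-180 cells after 5 h with compound and EC50 EGF; AC50 values were derived for activators and inhibitors.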

In test [3] the target is Cytochrome P450 1A2 (Homo sapiens) (UniProt P05177). Kind of test: p450-cyp1a2 (AID 410; calls by dose curve; also: potency is read from the fitted curve at half-maximal effect;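 as to activity change, negative = inhibition: -100% = full effect of reference inhibitor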). The conditions noted are these: recombinant CYP1A2, luciferin-ME demethylation, luminescence; series mostly up to 57 µM. The procedure, abridged: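 O-Demethylation of luciferin 6' methyl ether by human CYP1A2 is monitored as luciferase luminescence. Substrate sits at Km (100uM); enzyme is 20nM. Values are scaled to 57 uM furafylline as maximal inhibition.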

The nature of test [4]: NFAT Signaling Pathway (AID 444).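 Also: carbachol stimulus at about its EC50 of 1 µM final; % is scaled to controls: 0 for no effect and ±100 for the full control effect.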 The conditions noted are these: Jurkat NFAT-bla M1, carbachol, beta-lactamase ratio, 5 h; at 7.69 µM (top of the series) unless noted. The procedure, abridged: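 Jurkat cells with NFAT-driven β-lactamase reporter and co-expressed M1 receptor, stimulated with carbachol (final 1 uM, ~EC50), compound titration, 5 h at 37 °C. CCF4 loaded 1 h at RT; 460/530 nm ratio gave %activity and AC50.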

Test [5] is described as follows: Stat Signaling Pathway (AID 446).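 Also: ME-180 cervical cancer cells given 40 pM IL-6 alongside compound; SIE-controlled beta-lactamase reporter measured as 460/530 nm FRET emission ratio; % is scaled to controls: 0 for no effect and ±100 for the full control effect.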 The conditions noted are these: ME-180 (cervical carcinoma) SIE beta-lactamase reporter, IL-6 stimulated, 5 h; at 7.69 µM (top of the series) unless noted. The method in brief: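 Emission at 460 and 530 nm (excitation 405 nm) reports SIE-controlled beta-lactamase in ME-180 cells. Cells received compound with 40 pM IL-6 for 5 hrs at 37 C; data scaled between 300 pM IL-6 and 125 nM JAK-inhibitor controls.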

The target in test [6] is Glucocorticoid receptor (Homo sapiens) (UniProt P04150). Kind of test: GR-EFC Redistribution (AID 451; calls by dose curve; also: potency is read from the fitted curve at half-maximal effect). The note with it: CHO-K1 GR-EFC translocation, beta-gal luminescence, 2 h. The procedure, abridged: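 CHO-K1 cells expressing nuclear EA and GR-ED fragments of b-gal; compounds titrated up to 46 uM final, 2 h at 37 C. GR nuclear translocation read as complemented b-gal luminescence after 1 h RT detection.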

In test [7] the target is 3',5'-cyclic-AMP phosphodiesterase 4B (Homo sapiens) (UniProt Q07343). Kind of test: qHTS Assay for Inhibitors of PDE-IV (AID 607; active = well fitted activation curve with a large enough effect in the main read-out, with a control signal flat, not every such curve was filed as active; also: % of control where 0% means no effect). The conditions noted are these: HEK293 ACTOne CNG channel cells, membrane potential fluorescence; series mostly up to 22.9 µM. The procedure, abridged:
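The readout is membrane depolarisation from a cAMP-sensing CNG channel, detected with a potential dye at ex 535/em 590. Cells were HEK293-derived (endogenous PDE-IV) at 1000 cells/well, titrated up to 22.9 uM final.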

The target in test [8] is Cytochrome P450 3A4 (Homo sapiens) (UniProt P08684). Kind of test: qHTS Assay for Inhibitors and Substrates of Cytochrome P450 3A4 (AID 884; active = well fitted curve in the direction sought with a large enough effect; an effect the other way counts as inactive or inconclusive; also: nearly all actives have a fitted effect of over 50% in size; also: potency is read from the fitted curve at half-maximal effect). The conditions noted are these: recombinant CYP3A4, Luciferin-PPXE luminescence; series mostly up to 57.1 µM. The method in brief:
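Luminescent readout of luciferin produced by CYP3A4 (20 nM) dealkylation of Luciferin-PPXE, 25 uM (its KM). NADPH-driven reaction ran 60 min at RT after 10 min compound preincubation; data scaled to 57 uM ketoconazole as 100% inhibition.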
A general note: In qHTS, concentration-response curves come from the screen itself.

For test [9] the target is unchanged. In words: qHTS Assay for Activators of Cytochrome P450 3A4 (AID 885; active = well fitted curve in the direction sought with a large enough effect; an effect the other way counts as inactive or inconclusive; also: nearly all actives have a fitted effect of over 65% in size; also: potency is read from the fitted curve at half-maximal effect). The conditions noted are these: recombinant CYP3A4, Luciferin-PPXE luminescence, 60 min; series mostly up to 57.1 µM. The method in brief:
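Activators are scored by enhanced luminescence from CYP3A4 conversion of luciferin-PPXE (25uM, equal to KM) to luciferin, after 60 min at RT with an NADPH-regenerating system.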

Test [10] in a line: qHTS Assay for Lipid Storage Modulators (AID 1519; calls by dose curve). The note with it: Drosophila S3 cells, BODIPY lipid droplet/cell ratio, laser cytometry, cells loaded with oleic acid; for activity change, negative = inhibition: at 57.5 µM (top of the series). The procedure, abridged:
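Cells seeded at 5,000 per well were treated with compounds over a concentration series and loaded with oleic acid (400 uM, as added). Lipid droplet fluorescence (488 nm excitation, 500-530 nm channel) was read by laser-scanning cytometry and normalized to 20 uM Triacsin C.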

The nature of test [11]: Primary qHTS for small molecule stabilizers of the endoplasmic reticulum resident proteome: Secreted ER Calcium Modulated Protein (SERCaMP) assay (AID 1508630; active = well fitted curve in the direction sought with a large enough effect; an effect the other way counts as inactive or inconclusive; also: % is scaled to controls: 0 for no effect and ±100 for the full control effect). The note with it: SH-SY5Y GLuc-SERCaMP (Gaussia luciferase released on ER calcium loss) secretion, thapsigargin, luminescence; series mostly up to 38.4 µM. The method in brief: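 The SH-SY5Y reporter protocol was run at 3 concentrations up to 38.3 uM (primary) or 11 concentrations (follow-up): 16 h compound, 100 nM thapsigargin for 4 h, then extracellular luciferase luminescence.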

The target of test [12] is Cytochrome P450 2C19 (Homo sapiens) (UniProt P33261). Kind of test: qHTS Assay for Inhibitors and Substrates of Cytochrome P450 2C19 (AID 899; active = well fitted curve in the direction sought with a large enough effect; an effect the other way counts as inactive or inconclusive; also: potency is read from the fitted curve at half-maximal effect; nearly all actives have a fitted effect of over 60% in size). The conditions noted are these: recombinant CYP2C19, luciferin-H EGE luminescence; series mostly up to 57.1 µM. The procedure, abridged:
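Signal comes from luciferase acting on luciferin released by CYP2C19-mediated hydroxylation of Luciferin-H EGE, 10uM (KM). Assay mix: 5nM enzyme, 50mM KPO4; 60 min at 37C with NADPH regeneration. Data normalized against 57uM ketoconazole.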

Test [13] has as its target Mitogen-activated protein kinase 10 (Mus musculus) (UniProt Q61831). Kind of test: JNK3 AlphaScreen Assay (AID 530). The conditions noted are these: JNK3 lysate, c-Jun phosphorylation; series mostly up to 57.1 µM. The procedure, abridged: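 Activity was read by AlphaScreen after JNK3-containing HepG2 lysate (cytokine pre-activated) phosphorylated biotinylated GST-cJun with 10 uM ATP at room temperature. Phospho-Ser73 cJun antibody with Protein-A acceptor beads provided detection.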
For orientation: In Alpha technology, singlet oxygen from a donor bead excites a nearby acceptor bead.

The mark [14] stands for this setting: measured here: cell count channel max response.
[15] abbreviates: measured here: lipid channel max response.

Inconclusive results are not listed. The source made the active and inactive calls. Unless noted, calls follow the shape of the dose curve; as a rule, active = well fitted curve in either direction with a large enough effect (not every such curve was filed as active); inconclusive = small, poorly fitted or top-dose-only effect, or another doubt; inactive = flat fitted curve, though single readings scatter.

Sequence of Glucocorticoid receptor (Homo sapiens) (P04150 whole entry, looked up, the tested form may be a part): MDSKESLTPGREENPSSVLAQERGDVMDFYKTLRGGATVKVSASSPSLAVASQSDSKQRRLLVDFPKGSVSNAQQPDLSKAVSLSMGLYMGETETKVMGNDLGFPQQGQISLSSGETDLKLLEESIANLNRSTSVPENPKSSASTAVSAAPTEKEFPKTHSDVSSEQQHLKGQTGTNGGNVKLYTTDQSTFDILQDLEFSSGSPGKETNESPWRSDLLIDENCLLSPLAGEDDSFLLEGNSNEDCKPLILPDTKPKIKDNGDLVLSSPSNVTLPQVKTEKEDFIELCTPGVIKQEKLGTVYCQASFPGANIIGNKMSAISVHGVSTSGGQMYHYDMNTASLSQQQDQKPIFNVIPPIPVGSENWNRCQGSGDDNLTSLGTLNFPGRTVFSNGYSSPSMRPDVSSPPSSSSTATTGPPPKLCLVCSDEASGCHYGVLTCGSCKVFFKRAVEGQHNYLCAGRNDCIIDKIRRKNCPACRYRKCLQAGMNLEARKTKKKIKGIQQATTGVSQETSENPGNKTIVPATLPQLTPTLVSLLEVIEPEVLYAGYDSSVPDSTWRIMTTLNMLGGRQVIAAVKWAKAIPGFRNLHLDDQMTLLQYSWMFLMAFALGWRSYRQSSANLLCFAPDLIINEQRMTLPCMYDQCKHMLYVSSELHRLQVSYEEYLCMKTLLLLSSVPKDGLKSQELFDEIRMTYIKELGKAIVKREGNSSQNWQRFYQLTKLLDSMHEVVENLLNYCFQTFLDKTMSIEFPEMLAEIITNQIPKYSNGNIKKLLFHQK
Sequence of Cytochrome P450 3A4 (Homo sapiens) (P08684 whole entry, looked up): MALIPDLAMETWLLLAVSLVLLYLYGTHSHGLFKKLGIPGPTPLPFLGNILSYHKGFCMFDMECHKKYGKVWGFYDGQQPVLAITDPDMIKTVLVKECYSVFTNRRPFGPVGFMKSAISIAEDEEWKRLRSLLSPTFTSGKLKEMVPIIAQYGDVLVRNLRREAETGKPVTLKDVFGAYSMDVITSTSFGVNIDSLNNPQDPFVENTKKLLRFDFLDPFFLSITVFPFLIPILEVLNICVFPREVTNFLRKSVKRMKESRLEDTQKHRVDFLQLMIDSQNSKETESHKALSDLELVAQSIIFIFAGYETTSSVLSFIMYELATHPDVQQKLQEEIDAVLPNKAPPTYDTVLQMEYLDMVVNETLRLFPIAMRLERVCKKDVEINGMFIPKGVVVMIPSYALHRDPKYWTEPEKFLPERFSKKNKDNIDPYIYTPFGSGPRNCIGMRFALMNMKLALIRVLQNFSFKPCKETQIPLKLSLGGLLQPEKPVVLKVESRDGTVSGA
Sequence of 3',5'-cyclic-AMP phosphodiesterase 4B (Homo sapiens) (Q07343 whole entry, looked up): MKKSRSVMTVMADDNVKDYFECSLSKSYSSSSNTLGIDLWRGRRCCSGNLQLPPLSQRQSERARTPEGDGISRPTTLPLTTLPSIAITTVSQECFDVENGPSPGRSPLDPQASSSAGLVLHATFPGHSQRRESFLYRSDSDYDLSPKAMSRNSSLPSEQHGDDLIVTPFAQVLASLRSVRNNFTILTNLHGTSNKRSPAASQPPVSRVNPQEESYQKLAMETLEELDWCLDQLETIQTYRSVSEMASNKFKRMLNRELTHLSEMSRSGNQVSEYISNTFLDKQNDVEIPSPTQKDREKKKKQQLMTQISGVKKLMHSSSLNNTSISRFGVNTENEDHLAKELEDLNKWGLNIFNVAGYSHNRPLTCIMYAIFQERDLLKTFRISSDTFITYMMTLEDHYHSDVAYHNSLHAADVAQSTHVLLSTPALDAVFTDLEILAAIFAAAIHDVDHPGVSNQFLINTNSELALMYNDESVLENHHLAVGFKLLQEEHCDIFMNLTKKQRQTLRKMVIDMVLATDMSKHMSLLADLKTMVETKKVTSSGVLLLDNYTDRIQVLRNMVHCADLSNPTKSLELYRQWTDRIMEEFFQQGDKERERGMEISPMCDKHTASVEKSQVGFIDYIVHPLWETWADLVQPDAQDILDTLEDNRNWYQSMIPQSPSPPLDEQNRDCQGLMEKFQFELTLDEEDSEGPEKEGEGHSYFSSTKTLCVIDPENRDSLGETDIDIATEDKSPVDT
Sequence of Cytochrome P450 1A2 (Homo sapiens) (P05177 whole entry, looked up): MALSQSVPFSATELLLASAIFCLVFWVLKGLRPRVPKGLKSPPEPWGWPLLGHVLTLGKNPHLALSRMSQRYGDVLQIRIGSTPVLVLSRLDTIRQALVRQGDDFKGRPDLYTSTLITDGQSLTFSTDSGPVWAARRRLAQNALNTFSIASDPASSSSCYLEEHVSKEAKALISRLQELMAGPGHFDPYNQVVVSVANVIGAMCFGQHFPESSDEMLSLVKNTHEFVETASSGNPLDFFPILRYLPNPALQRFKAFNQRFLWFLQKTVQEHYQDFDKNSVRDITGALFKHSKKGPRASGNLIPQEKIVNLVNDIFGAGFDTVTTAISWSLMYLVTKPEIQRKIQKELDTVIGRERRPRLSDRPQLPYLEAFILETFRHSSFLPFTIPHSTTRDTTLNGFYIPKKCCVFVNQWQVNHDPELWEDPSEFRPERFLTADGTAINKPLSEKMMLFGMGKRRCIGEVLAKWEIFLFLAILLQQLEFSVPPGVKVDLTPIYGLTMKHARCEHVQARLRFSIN
Sequence of Lysosomal acid glucosylceramidase (Homo sapiens) (P04062 whole entry, looked up): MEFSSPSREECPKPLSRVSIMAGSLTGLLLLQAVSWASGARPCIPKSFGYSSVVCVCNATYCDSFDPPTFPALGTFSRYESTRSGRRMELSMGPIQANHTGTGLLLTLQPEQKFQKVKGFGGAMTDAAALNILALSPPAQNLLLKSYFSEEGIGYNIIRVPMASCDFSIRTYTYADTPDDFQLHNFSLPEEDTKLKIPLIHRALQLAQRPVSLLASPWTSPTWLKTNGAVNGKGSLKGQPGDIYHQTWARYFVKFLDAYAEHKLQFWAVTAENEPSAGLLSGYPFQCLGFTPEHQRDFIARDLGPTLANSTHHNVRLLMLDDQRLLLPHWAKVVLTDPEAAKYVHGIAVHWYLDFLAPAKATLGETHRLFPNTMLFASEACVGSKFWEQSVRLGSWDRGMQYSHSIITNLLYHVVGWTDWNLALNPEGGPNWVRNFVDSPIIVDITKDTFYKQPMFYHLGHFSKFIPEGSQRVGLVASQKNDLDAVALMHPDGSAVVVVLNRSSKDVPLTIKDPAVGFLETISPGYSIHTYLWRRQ
Sequence of Cytochrome P450 2C19 (Homo sapiens) (P33261 whole entry, looked up): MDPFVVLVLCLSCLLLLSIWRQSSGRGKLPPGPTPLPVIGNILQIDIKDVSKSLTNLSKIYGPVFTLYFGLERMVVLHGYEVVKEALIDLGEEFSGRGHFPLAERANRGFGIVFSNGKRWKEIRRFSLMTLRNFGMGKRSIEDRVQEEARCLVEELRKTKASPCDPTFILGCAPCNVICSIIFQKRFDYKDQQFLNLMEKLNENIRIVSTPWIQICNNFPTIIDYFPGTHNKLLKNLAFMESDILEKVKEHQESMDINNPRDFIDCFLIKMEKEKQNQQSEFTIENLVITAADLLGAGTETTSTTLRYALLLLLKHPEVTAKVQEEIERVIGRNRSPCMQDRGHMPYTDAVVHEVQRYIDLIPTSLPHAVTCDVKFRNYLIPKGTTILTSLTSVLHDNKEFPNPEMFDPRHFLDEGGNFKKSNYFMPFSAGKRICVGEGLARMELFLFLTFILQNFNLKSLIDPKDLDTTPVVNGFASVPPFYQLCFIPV

Take `O=C(Oc1ccccc1)N1CCC2(CC1)CN(c1ccccc1)C2`: the Potency in [1] was > 11.4 µM (inactive); in [3] it was 15.8 µM (active); in [6] it was > 46 µM (inactive); in [9], 15.8 µM (active). The figures for the activity change, negative = inhibition in test [2], in test [4] and in test [10] were 3.75% (inactive), -1.1% (inactive) and 1.33% (inactive), respectively. Further, the activity, negative = inhibition in test [5] was -0.517% (inactive). In addition, the Potency entry in test [7], in test [8] and in test [11] was “inactive” each time. The max response in [10] (setting [14]) is -10.5%; in [10] (setting [15]) it was -7.26%.
Consider `CS(=O)(=O)N1CCC2(CC1)CN(Cc1nccs1)C2`, for which the Potency in test [1] was > 11.4 µM (inactive); in test [3], 6.31 µM (active); in test [6] it was > 46 µM (inactive). The values for the activity change, negative = inhibition in test [2], in test [4] and in [10] were -7.04% (inactive), 11.5% (inactive) and 3.27% (inactive), respectively. In addition, in [5], the activity, negative = inhibition was 6.32% (inactive). The Potency result in [7] and in test [11] was “inactive” each time. The figures for the max response in [10] (setting [14]) and in test [10] (setting [15]) were 13.6% and 18.5%, respectively.
Consider `O=C(c1cnccn1)N1CCC2(CC1)CN(c1ccncc1)C2`, for which the Potency in test [1] is > 11.4 µM (inactive); in [6] it was > 46 µM (inactive). Moreover, the activity change, negative = inhibition in [2] is 4.42% (inactive); in test [4] it was -19.4% (inactive); in test [10], -0.9% (inactive). In addition, the Potency result in test [3], in test [7] and in [11] was “inactive” throughout. Moreover, the activity, negative = inhibition in test [5] was 2.09% (inactive). Also, the figures for the max response in test [10] (setting [14]) and in [10] (setting [15]) were -18.2% and -17.9%, respectively.
Take `Cn1cccc1C(=O)N1CCC2(CCCN(c3ccccc3)C2)CC1`: the Potency in test [1] is > 11.4 µM (inactive); in [3] it was 10 µM (active); in [6] it was > 46 µM (inactive); in [12] it was 7.94 µM (active). Besides, the activity change, negative = inhibition in test [2] was -3.96% (inactive); in [4] it was 5.63% (inactive); in test [10], 1.89% (inactive). The activity, negative = inhibition in test [5] is -6.3% (inactive). For the same compound, the Potency entry in test [7], in test [9] and in test [11] was “inactive” each time. In addition, the max response in [10] (setting [14]) stood at 1.38%; in test [10] (setting [15]), 7.11%.
Turning to `O=C(c1csnn1)N1CCC2(CCCN(c3ccccc3)C2)CC1`, the results for the Potency in test [1] and in [6] were > 11.4 µM (inactive) and > 46 µM (inactive), respectively. Besides, the activity change, negative = inhibition in test [2] was -2.99% (inactive); in [4], 1.2% (inactive); in test [10], -0.699% (inactive). The Potency entry in test [3], in [9] and in test [11] was “inactive” throughout. In addition, the activity, negative = inhibition in [5] is -8.69% (inactive). Besides, the result in test [13] was inactive. Also, the max response in test [10] (setting [14]) amounted to 7.99%; in [10] (setting [15]), 11.5%.
`O=S(=O)(c1ccccc1)N1CCC[C@@]2(CCN(c3ccccc3)C2)C1`: the Potency in test [1] is > 11.4 µM (inactive); in [3] it was 3.98 µM (active); in [8], 5.01 µM (active); in test [12] it was 0.316 µM (active). The results for the activity change, negative = inhibition in test [2], in test [4] and in test [10] were -10.1% (inactive), -13.8% (inactive) and -16% (inactive), respectively. For the same compound, in test [5], the activity, negative = inhibition is -4.22% (inactive). Besides, the Potency result in test [9] and in test [11] was “inactive” throughout. The values for the max response in [10] (setting [14]) and in [10] (setting [15]) were 5.79% and -9.53%, respectively.

(Values after PubChem BioAssay (NCATS).)
